Laboratory results reported in ChEMBL document CHEMBL4513135, “CO-ADD screening of IQOG CSIS (Spain) compounds”.
“And” between values parts separate entries of the source, which are not always exact repeats. Identical values can stand only once. Entries with a potency or affinity are not part of this list.

What was measured:
[1] = test system: Staphylococcus aureus; conditions: Concentration 32 ug.mL-1, ASSAY_TEST Inhibition of Bacterial Growth, detection method Absorption (OD600), MEDIA CAMHB, plate type 384well, NBS, CORNING #3640, time 18 hr
[2] = test system: Escherichia coli; conditions: Concentration 32 ug.mL-1, ASSAY_TEST Inhibition of Bacterial Growth, detection method Absorption (OD600), MEDIA CAMHB, plate type 384well, NBS, CORNING #3640, time 18 hr

| Compound | Inhibition [1] | Inhibition [2] | Inhibition ([1]; 32 ug/mL) | Inhibition ([2]; 32 ug/mL) |
| --- | --- | --- | --- | --- |
| CC(=O)CCc1c[nH]c2ccccc12 | 10.48% | 10.88% | – | – |
| COc1ccc(C2c3c(ccc4ccccc34)OC(=NBr)C2(Br)C#N)cc1 (stereo unspecified) | 37.33% | -19.75% | – | – |
| Nc1nc(N)c(C=O)c(-c2ccccc2)c1C=O | 3.38% | 16.24% | – | – |
| CCCCCCC(C)NNC(=O)c1cc2ccccc2[nH]1 (stereo unspecified) | -0.84% | 6.64% | – | – |
| C#CC[n+]1ccccc1N.[Br-] | 6.4% | 12.69% | – | – |
| Cc1ccc(CNNC(=O)c2c[nH]c3ccccc23)cc1 | -8.4% | -3.7% | – | – |
| CSC1=NC2(CC2c2ccccc2)C(=O)N1 (stereo unspecified) | 10.34% | 2.43% | – | – |
| C#CCNc1[nH]c2ccc(O)cc2c1C#N | 30.3% | -3.92% | – | – |
| COc1ccccc1C1C(C#N)=C(N)Oc2ccc3ccccc3c21 (stereo unspecified) | 38.4% | -7.08% | – | – |
| CCOC(=O)c1c[nH]c2ccc(OCc3ccccc3)cc12 | 5.22% | 6.31% | – | – |
| CCOC(=O)c1cn(C)c2ccccc12 | 5.67% | 4.13% | – | – |
| COc1nc2nc3c(c(N)c2cc1C#N)CN(Cc1ccccc1)CC3 | 9.36% | 4.83% | – | – |
| COc1ccc(CNNC(=O)c2cc3ccccc3[nH]2)cc1 | 2.37% | -1.53% | – | – |
| CC1Cc2c(nc3c(c2N)CCCC3)NC1=O (stereo unspecified) | 29.78% | -3.82% | – | – |
| CC(=O)O[C@H]1CC[C@H](NC(=O)c2ccccc2)CC1 | 27.4% | -7.44% | – | – |
| CC(=O)Nc1nc(Cl)c(C#N)c(-c2ccccc2)c1C#N | 21.15% | -6.98% | – | – |
| N#Cc1cc(C#N)c(N2CCCC2)nc1N1CCCC1 | 17.61% | 8.77% | – | – |

| Compound | Inhibition [1] | Inhibition [2] | Inhibition ([1]; 32 ug/mL) | Inhibition ([2]; 32 ug/mL) |
| --- | --- | --- | --- | --- |
| O=C1NC(=S)N/C1=C\c1c[nH]c2ccccc12 | 7.26% | 6.43% | – | – |
| CC(=O)n1cc(/C=C2\N=C(c3ccccc3)OC2=O)c2ccccc21 | 15.78% | 15.77% | – | – |
| Nc1c2c(nc3c1C(c1c(Cl)cccc1Cl)c1ccc4ccccc4c1O3)CCCC2 (stereo unspecified) | 2.04% | 3.11% | – | – |
| CSC1=NC(=Cc2ccccc2)C(=O)N1C | 5.89% | 10.03% | – | – |
| N#Cc1cc2c(N)c3c(nc2nc1N1CCCCC1)CCCC3 | 29.29% | 3.13% | – | – |
| c1ccc(CNc2ncnc3c2cnn3-c2ccccc2)cc1 | 7.54% | 6.64% | – | – |
| Cc1nc(Nc2ccccc2)c2c(C)nn(-c3ccccc3)c2n1 | 15.21% | 8.02% | – | – |
| CCOC(=O)C1=C(C)NC(N)=C(C#N)C1c1ccc([N+](=O)[O-])cc1 (stereo unspecified) | 22.51% | -7.02% | – | – |
| COc1ccc(C2c3c(ccc4ccccc34)OC(=N)C2(Br)C#N)cc1OC (stereo unspecified) | 9.13% | -16.19% | – | – |
| CCCC(C)NNC(=O)c1cc2ccccc2[nH]1 (stereo unspecified) | 2.06% | 3.83% | – | – |
| ClCCC1CCN(Cc2ccccc2)CC1 | 26.32% | 16.74% | – | – |
| COc1cc(C2c3c(nc4c(c3N)CCCC4)Oc3ccc4ccccc4c32)cc(OC)c1OC (stereo unspecified) | 14.84% | 14.05% | – | – |
| COc1ccc(C2c3c(nc4c(c3N)CCCC4)Oc3ccc4ccccc4c32)cc1OC (stereo unspecified) | 3.78% | 13.42% | – | – |
| Cn1ccnc1C1c2c(nc3c(c2N)CCC3)Oc2ccc3ccccc3c21 (stereo unspecified) | 25.1% | -9.44% | – | – |
| COc1ccc(-c2c(C#N)c(=O)oc3c2ccc2ccccc23)cc1 | – | – | 29.57% and 19.64% | -26.6% and -23.12% |
| Cc1cnc(NC(=O)OC(C)(C)C)c(Br)c1 | 34.57% | -15.12% | – | – |
